Data published in PubChem BioAssay (NCI).
About 79,000 compounds went through this panel and 15% of them were active in at least one assay; those are over-represented in the sample as a whole. A number with no mark means an inactive call. Calls of active or inactive are those of the source. No stated cut-off is given here; in the data, active means growth inhibition above about 70%; inactive means the rest.

Tests used:
[1] = NCI Yeast Anticancer Drug Screen. Data for the rad50 strain (AID 155);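 further: 0% = growth of vehicle-only cultures of the same strain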; settings: S. cerevisiae rad50 strain growth inhibition; at 50.0 µM; stronger effect = higher value
How it was run: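 Genetically altered yeast (DNA repair pathway); compound treatment; growth inhibition vs vehicle ctrl.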

[2] = NCI Yeast Anticancer Drug Screen. Data for the mec2-1 strain (AID 157); settings: S. cerevisiae mec2-1 strain, at 50.0 µM, stronger effect = higher value
How it was run: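 Using mec2-1 yeast: add compound, measure growth, express inhibition versus vehicle-treated cultures.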

[3] = NCI Yeast Anticancer Drug Screen. Data for the sgs1 mgt1 strain (AID 161);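 further: 0% = growth of cultures given vehicle only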; settings: S. cerevisiae sgs1 mgt1 strain, at 50.0 µM, stronger effect = higher value
How it was run: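 Yeast cells carrying a defined DNA-repair defect were exposed to test compounds. Growth inhibition was measured relative to vehicle-treated controls.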

[4] = NCI Yeast Anticancer Drug Screen. Data for the cln2 rad14 strain (AID 165);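 further: 0% = growth equal to vehicle treated cultures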; settings: S. cerevisiae cln2 rad14 strain, at 50.0 µM, stronger effect = higher value
How it was run: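 Yeast strain cln2 rad14, bearing defects in cell cycle control and DNA repair, serves as the test system; values reflect growth inhibition compared with vehicle.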

[5] = NCI Yeast Anticancer Drug Screen. Data for the bub3 strain (AID 167); settings: S. cerevisiae bub3 mutant strain, at 50.0 µM, stronger effect = higher value
How it was run: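 Yeast carrying a defined mutation is treated with each compound, and growth is compared with that of vehicle-exposed cells to give inhibition.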

[6] = NCI Yeast Anticancer Drug Screen. Data for the mlh1 rad18 strain (AID 175); settings: S. cerevisiae mlh1 rad18 strain growth inhibition; at 50.0 µM; stronger effect = higher value
How it was run: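 Steps: expose repair-defective yeast to compound; measure growth; express inhibition against vehicle-treated controls.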

SMILES	growth inhibition [1]	growth inhibition [2]	growth inhibition [3]	growth inhibition [4]	growth inhibition [5]	growth inhibition [6]
CC([C@H](c1ccccc1)C1CCC(C(N)=O)(N2CCOCC2)C1)[N+](=O)[O-] (stereo partly specified)	5.8%	7.9%	12.3%	39.1%	4.45%	9.85%
CCCCCCCCOc1ccc(C=Nc2ccc(C)cc2)cc1	-2.05%	19.3%	0.45%	-9.8%	16.9%	13%
CC1CC2=C(C1)C(C1(C)C(=O)CC3C(C1=O)C3(C)C)C(C)C2=O (stereo unspecified)	2.3%	-24.6%	5.5%	3.3%	4.6%	-44.6%
Cc1ccc(C2(C)NC(=S)N(NC(N)=S)C2=S)cc1 (stereo unspecified)	32.3%	19.8%	7.15%	3.25%	4.65%	21.8%
CCN(CC)CCC(O)(c1cccc(Cl)c1)C1CCCCC1 (stereo unspecified)	-1.4%	-6.25%	-3.1%	-68%	-7.95%	-7.25%
CC(=O)C(=C(c1ccccc1)c1ccccc1)c1ccccc1	-51.4%	-7.8%	-32.9%	-1.4%	-46.6%	7.6%
CC1(C)C[C@@H]2C1CCC1(C)CC2(O)CC[C@H]1O (stereo partly specified)	-23.6%	-35%	-24.8%	14.4%	2.3%	-17.9%
COC1OC(CO)C(O)C(O)C1Br (stereo unspecified)	19.8%	13.9%	13%	31.7%	23.8%	21.2%
OCCOc1c(Cl)c(C(Cl)(Cl)Cl)nc2ccccc12	84.2% (active)	95.3% (active)	91% (active)	46%	94% (active)	94.3% (active)
CC1OC(OC2C(OC3C[C@@]4(C)C(C[C@H](O)[C@H]5[C@H](C6(C)CCC(C(C)(C)O)O6)CCC54C)[C@]4(C)CC[C@@H](O)C(C)(C)C34)OC(CO)C(O)C2O)C(O)C(O)C1O (stereo partly specified) (tested in a mixture with another compound)	-7.6%	-20.1%	-3.45%	-26.7%	-8.5%	-72.5%
c1ccc2c(c1)N=C(c1ccc3ccccc3c1)CC(c1cccc3ccccc13)S2 (stereo unspecified)	13.2%	5.25%	-33.1%	33.1%	19.3%	-3.15%
NC(=O)N/N=C(\CCC(=O)N(Cc1ccccc1)Cc1ccccc1)CC(=O)c1ccc(F)cc1	-1.5%	10.8%	-30.9%	18.8%	-7.9%	-14.9%
COc1ccccc1NC(=O)CC(=O)n1nc(C)c(N=Nc2ccccc2F)c1C	-41.6%	1.45%	-28.2%	6.8%	-31.9%	-30.3%
CC1=C(C(=O)CC(=O)C(=O)Nc2cccc(Cl)c2C)Sc2ccccc2N1	-18.8%	-8.1%	-31.4%	19.1%	-13.6%	-10.6%
CCCCCCC(C)OC(=O)CCl (stereo unspecified)	-0.55%	-6.4%	2.25%	6.1%	1.25%	0.95%
CCCOc1ncnc2nc[nH]c12	7.3%	-6.05%	1.55%	-6.4%	5.3%	19.7%
C[Si](C)(C)C#CC(O)CS(=O)c1ccccc1 (stereo unspecified)	-19.5%	-19.4%	-13.3%	-3.7%	-6.45%	-17.1%
CC(C)=NN/C=N/S(=O)(=O)c1ccc(C)cc1	15.2%	6.05%	10.4%	25%	2.1%	4.65%

SMILES	growth inhibition [1]	growth inhibition [2]	growth inhibition [3]	growth inhibition [4]	growth inhibition [5]	growth inhibition [6]
O=C(/C=C/c1ccccc1)NC(=S)Nc1cc(Cl)ccc1O	2.55%	7.8%	6.25%	5.5%	12.7%	6.85%
CCC/C=C/c1cc2c(cc1O)CC[C@@H]1[C@@H]2CC[C@]2(C)[C@@H](O)CC[C@@H]12	19.2%	16.4%	45.6%	35.4%	41.3%	23.9%
CCN(Cc1ccc(C(=O)OC)cc1)c1cccc(NC(C)=O)c1	33.5%	6.7%	29.9%	-9.7%	20.3%	34%
COc1ccc(NC(=O)c2c(Br)c(Br)c(Br)c(Br)c2C(=O)O)c(Cl)c1	92.5% (active)	88.7% (active)	92% (active)	83.5% (active)	90.3% (active)	95.2% (active)
O=C(CCc1ccc(O)c(O)c1)NCCc1cc(O)cc(O)c1	23.1%	-23.9%	-26.8%	-4.95%	-42.5%	-52.5%
CCOC(=O)CC(CSCP(=O)(OCC)OCC)C(=O)OCC (stereo unspecified)	5.15%	-1.35%	13.2%	3.4%	9.55%	16.2%
COc1cccc2cc(-c3c[nH]c4ccccc34)c(=O)oc12	1%	11.2%	11.2%	7%	1.65%	0.75%
Cc1cc(N(CCC#N)CCC#N)ccc1/C=C(\N=[N+]=[N-])C(=O)NC(=O)COc1ccccc1	16.1%	-19.8%	4.7%	11.9%	-6.65%	-9.05%
COc1c(NC(=O)c2ccc(Cl)c(Cl)c2)cccc1[N+](=O)[O-]	7.6%	-9.1%	3.35%	-2.85%	1.3%	-1.3%
NNC(=O)CC(O)C(=O)NN (stereo unspecified)	-4.7%	-0.8%	-1.85%	11.4%	-1.75%	4.75%
C/C(N=NC(=S)N1CCCCC1C)=C1\C=CC=CN1O (stereo unspecified)	49.2%	4.25%	54.7%	89.4% (active)	20.1%	20.6%
CCN(CC)CC1(C)NN=C2C(n3cccc3)=CC=CN21 (stereo unspecified)	-3.7%	11.7%	-3.4%	-20.6%	-4.2%	-4.9%
CC(C)Oc1ccc(C(=O)O)cc1	23.6%	5.05%	4.75%	-0.15%	-19.1%	14.1%
CCCCCCC1C=CC(CCCCCCCC(=O)O)C(/C=C/CCCCCCCC(=O)O)C1CCCCCC (stereo unspecified)	-10.7%	-10.8%	-10.3%	21%	-25%	6.85%
CCOC(=O)N1CCN(P(=O)(c2ccccc2)N2CCN(C(=O)OCC)CC2)CC1	7.35%	-28.4%	1.85%	-31.6%	-0.75%	9.85%
Cc1nc2[nH]ncn2c(=O)c1CCCl	20.9%	-31.9%	-11.9%	-7.55%	8.1%	9.4%
C/C(CC(O)(C(F)(F)Cl)C(F)(F)Cl)=N\NC(N)=S	29.9%	-3.05%	0.1%	20.1%	-0.55%	25.2%
CC(=O)OCC1OC(OC(C)=O)C(NC(=O)C(C)NC(=O)OCc2ccccc2)C(OC(C)=O)C1OC(C)=O (stereo unspecified)	37.1%	6.9%	16.2%	11.6%	-1.05%	14.6%
